The list is not random: actives were taken first. Their share in the collection is about 2.3%.
miR-21 reporter: qHTS Assay for Modulators of miRNAs and/orActivators of miR-21; HeLa miR-21 FLuc reporter, luciferase, 48 h; Potency, µM (series often up to 38.3 µM), without a hit: at the highest dose activity change, positive = activation, most hits filed as activators; 340,000 tested, under 10 active; AID 2288, 2010;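 further: % of control where 0% means no effect; miR-21 action dims this reporter so a rising signal means less miR-21 action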
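HeLa cells stably expressing CMV-driven firefly luciferase with a downstream miR-21 binding sequence, endogenously expressing miR-21, were treated with titrations (up to about 40uM final) for 48 hours at 37 degree Celsius. Luciferase luminescence was read after lysis.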
Nrf2 activator: qHTS of Nrf2 Activators; AREc32 ARE-luciferase reporter (MCF7-derived line), luminescence, 24 h; Potency, µM (doses to about 46.1 µM), for the others: at the top dose activation, actives largely listed as activators; 410,000 compounds, 0.31% hits; AID 624171, 2012; further: potency means the concentration at half of the fitted maximal effect; % of control where 0% means no effect; nearly all actives have a fitted effect of over 65% in size
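ARE activation measured as luciferase luminescence (Steady-Glo, 30 min RT) in AREc32_Fluc cells after 24 hr compound exposure at 37 deg C, 5% CO2; cells seeded overnight at 1000/well in OPTI-MEM, 5% FBS.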
A549 tox: Nrf2 qHTS screen for inhibitors: counterscreen for cytotoxicity; A549 ARE-Fluc cells, CellTiter-Fluor viability, 18-24 h; Potency, µM (top dose mostly 46 µM), inactives show at the highest dose activity change, negative = cytotoxicity, most hits filed as inhibitors; AID 504648, 2011; 390,000 compounds, 0.16% hits; further: potency means the concentration at half of the fitted maximal effect; on the % scale 0 is the no-effect control and ±100 the full control effect
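A549 ARE-Fluc cells in 5% FBS OPTI-MEM, 5000 cells/well, rested 2 h then exposed to compounds in concentration-response for 18-24 h at 37 °C. Viability by CellTiter-Fluor fluorescence (Ex 405/Em 525) after 30 min; luciferase luminescence (BugLite, 15 min, RT) read afterwards.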
Nrf2 block: Nrf2 qHTS screen for inhibitors | A549 ARE-Fluc reporter, luciferase luminescence, 18-24 h | Potency, µM (titrated, usually from 46 µM), for the others: top-dose activity change, negative = inhibition, actives largely listed as inhibitors | 360,000 compounds, 2.1% hits | AID 504444, 2011; further: potency means the concentration at half of the fitted maximal effect; on the % scale 0 is the no-effect control and ±100 the full control effect; nearly all actives have a fitted effect of over 60% in size
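Concentration-response testing used A549 ARE_Fluc cells at 5000 cells/well. Following an 18-24 h compound incubation, viability was read by fluorescence (Ex 405/Em 525) and luciferase output by luminescence.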
Mito fusion act: qHTS Assay for Small Molecule Inhibitors of Mitochondrial Division or Activators of Mitochondrial Fusion. S. cerevisiae fusion-defective mutant growth rescue, CellTiterGlo 48 h. Potency, µM (highest dose often 46.1 µM), for the others: top-dose growth rescue (activation), actives largely listed as activators. 320,000 compounds, 0.23% hits; further: potency means the concentration at half of the fitted maximal effect; % of control where 0% means no effect; nearly all actives have a fitted effect of over 45% in size
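Compounds are tested for their ability to restore growth of mitochondrial fusion-defective yeast strains at non-permissive 37C in YPEG medium over 48 hours. Viability is quantified by luciferase luminescence.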
Glioma ERSR ind: qHTS for Inducers of the Endoplasmic Reticulum Stress Response (ERSR) in Human Glioma: qHTS | 420,000 compounds, 0.02% hits | Potency, µM, for inactives: at the top dose activation, hits mostly activators | U87-MG GRP78 promoter luciferase reporter, 16 h; further: potency means the concentration at half of the fitted maximal effect; series mostly up to about 76 µM; % of control where 0% means no effect; nearly all actives have a fitted effect of over 35% in size
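ERSR induction read as luciferase luminescence (Bright-Glo, 10 min at room temperature) in stably transfected human U87-MG glioma cells exposed to compounds for 16 h, using GRP78 as sensor.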
* hit, by the source's call. The call rests on the fitted dose curve; in most records, active means well fitted curve in the direction sought with a large enough effect; inconclusive means small, poorly fitted or top-dose-only effect, or another doubt; inactive means no such curve, though single readings can be large; an effect the other way counts as inactive or inconclusive.

How did COc1cccc(CNc2ncnc3ccc(-c4c(C)noc4C)cc23)c1 do in these assays?
Nrf2 activator: 26.3%; A549 tox: -0.5%; Nrf2 block: 11.6µM*; Mito fusion act: 9.7%; Glioma ERSR ind: -3.7%

How did CCOC(=O)Nc1ccc2c(c1)N(C(=O)CCN(CC)CC)c1ccccc1S2=O (stereo not drawn) do in these assays?
miR-21 reporter: inconclusive; Nrf2 activator: inconclusive; A549 tox: -3.2%; Nrf2 block: -15.7%; Mito fusion act: -8.5%; Glioma ERSR ind: -12.8%

How did CCOC(=O)c1ccc(NC(=O)c2nc(S(=O)(=O)Cc3ccccc3)ncc2Cl)cc1 do in these assays?
miR-21 reporter: inconclusive; Nrf2 activator: 3.16µM*; A549 tox: inconclusive; Nrf2 block: inconclusive; Mito fusion act: -15.2%; Glioma ERSR ind: -13.1%

What do the screens show for `NS(=O)(=O)c1ccc(N2CCN(S(=O)(=O)Cc3ccccc3)CC2)nc1`?
Nrf2 activator: -0.6%; A549 tox: -4.2%; Nrf2 block: -29.9%; Glioma ERSR ind: -4.0%

What do the screens show for `Cc1ccc(C(=O)Nc2ccc3oc(-c4ccccc4C)nc3c2)cc1`?
miR-21 reporter: -0.4%; Nrf2 activator: 3.9%; A549 tox: -13.3%; Nrf2 block: 6.51µM*

What do the screens show for `CC(=O)N(c1ccc(Cl)cc1)C1SC(=O)N(c2ccc(C)cc2)C1=O` (stereo not drawn)?
A549 tox: 3.0%; Nrf2 block: 13.0%

How did COc1ccc(S(=O)(=O)N2CCCCCC2)cc1NC(=O)Cc1cc(OC)c(OC)c(OC)c1 do in these assays?
miR-21 reporter: -0.2%; Nrf2 activator: 0.0%; A549 tox: -3.8%; Nrf2 block: -24.4%; Mito fusion act: -4.9%; Glioma ERSR ind: -5.1%

Results for O=C1/C(=C\c2ccc(Cl)c(Cl)c2)CN(C(=O)CCN2CCOCC2)C/C1=C/c1ccc(Cl)c(Cl)c1 ?
Nrf2 activator: inconclusive; A549 tox: 20.6µM*; Nrf2 block: inconclusive; Glioma ERSR ind: -13.7%

How did Fc1ccc(NC(=S)N2CCOCC2)c(F)c1 do in these assays?
miR-21 reporter: -4.0%; Nrf2 activator: -0.8%; A549 tox: -0.5%; Nrf2 block: 0.6%; Mito fusion act: 2.2%; Glioma ERSR ind: -3.2%

Results for O=C(C1CCCN(S(=O)(=O)c2cccc3nsnc23)C1)N1CCc2ccccc2C1 (stereo not drawn) ?
miR-21 reporter: 12.6%; Nrf2 activator: 3.5%; A549 tox: -16.7%; Nrf2 block: 14.6µM*; Mito fusion act: 16.0%; Glioma ERSR ind: -2.4%

Results for Cc1cccc(C(=O)NCC(=O)OCc2nnc(-c3ccccc3)o2)c1 ?
Nrf2 activator: 7.9%; A549 tox: -9.8%; Nrf2 block: 7.3%; Mito fusion act: -5.7%; Glioma ERSR ind: -0.1%

Results for CCOC(=O)CC(C)(C)/C(C)=N/Nc1ccc([N+](=O)[O-])cc1[N+](=O)[O-] ?
miR-21 reporter: -2.4%; Nrf2 activator: 5.8%; A549 tox: inconclusive; Nrf2 block: 18.4µM*; Mito fusion act: 1.1%; Glioma ERSR ind: -1.5%

Results for COc1cccc(C(=O)N2CCN(c3ccc(N4CCOCC4)nn3)CC2)c1 ?
Nrf2 activator: -0.5%; A549 tox: 6.9%; Nrf2 block: 1.7%; Mito fusion act: 1.7%; Glioma ERSR ind: -2.1%

Bioassay records from PubChem BioAssay.
